In PubChem BioAssay AID485313 (National Center for Advancing Translational Sciences (NCATS), 2010):
Screen size: about 320,000 compounds; about 7,600 (2.4%) were called active. Another 3% or so got no clear call; they are omitted. Calls follow the shape of the dose curve; as a rule, active = well fitted activation curve with a large enough effect; inconclusive = small, poorly fitted or top-dose-only effect; inactive = no such curve, though single readings can be large or run the other way. Shown is part of a subset that was picked to be rich in actives. A call without a number means that no potency is given here.
Potency is read from the fitted curve at half-maximal effect.

Assay: qHTS Assay for NPC1 Promoter Activators; also: nearly all actives have a fitted effect of over 60% in size;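 as to activation: reporter is driven by a mutant NPC1 promoter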
Conditions: Huh7 NPC1 promoter luciferase reporter, 24 h; series mostly up to 9.22 µM
How it was run: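 Quantitative HTS used a cell-based reporter: Huh7 cells stably bearing the NPC1 promoter upstream of luciferase were treated with compounds for 24 h, and promoter activation was read as luminescence.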
In the case of `Cc1ccc(-c2cn(S(=O)(=O)c3cccc([N+](=O)[O-])c3)nc2N)cc1`, the Potency is reported as “inactive”. With `Cc1cc(C)n2nc(C(=O)OCC(=O)N(C)CC(=O)Nc3ccc(F)cc3)nc2n1` the Potency was “inactive”. For `CC(Sc1nnc(-c2cccs2)n1C1CC1)C(=O)NCC1CCCO1` (stereo not given), the Potency was “inactive”. With `COc1ccc(-c2nc3n(c2Br)CCC3)cc1` the Potency was 2.82 µM (active). With `CN(C)c1nc(-c2cccnc2)nc(-c2ccc(Cl)cc2)c1C#N` the Potency was “inactive”. With `CNC(=S)N/N=C/c1ccc(N2CCOCC2)s1` the Potency was “inactive”. In the case of `COc1ccccc1-n1cnc2cc(C(=O)NCC3CCCO3)ccc21` (stereo not given), the Potency is reported as “inactive”. In the case of `CCOc1cc(NC(=O)Nc2ccccc2)c(OCC)cc1NC(=O)CC`, the Potency is reported as “inactive”. In the case of `COc1ccc2oc(=O)c(C(=O)N3CCCc4ccccc43)cc2c1`, the Potency is reported as “inactive”. For `O=C1COc2ccc(C(=O)CSc3ccc(Br)cc3)cc2N1`, the Potency was “inactive”. With `Cc1ccc(-c2nc3ccccc3[nH]2)cc1N` the Potency was 1.58 µM (active). With `CCS(=O)(=O)n1nc(-c2ccc(OC)cc2)nc1SC` the Potency was “inactive”. For `Cc1nc2sc(C(=O)c3ccccc3)c(N)c2c2c1CCCC2`, the Potency was “inactive”. With `O=C(CCc1nc2sc3c(c2c(=O)[nH]1)CCCC3)NCC(=O)Nc1ccccc1Br` the Potency was “inactive”. With `CC(=O)NC12CC3CC(C1)CC(C(=O)N1CCN(S(=O)(=O)c4cccs4)CC1)(C3)C2` the Potency was “inactive”. With `Cc1ccccc1NC(=O)C1CCN(C(=O)NC2CCCCC2)CC1` the Potency was “inactive”. With `Cc1ccc(-c2noc(CSc3nnc(-c4cccs4)n3C)n2)cc1` the Potency was “inactive”. For `COc1ccc(C(=O)NCc2ccc(Cl)cc2)cc1S(=O)(=O)N1CCCC1`, the Potency was “inactive”. For `Cc1c(CCC(=O)O)c(=O)oc2cc3occ(-c4ccccc4)c3cc12`, the Potency was “inactive”. With `CCOc1ccc(-c2nnc(-c3ccco3)o2)cc1` the Potency was 0.631 µM (active). For `CCOC(=O)[C@@H]1[C@H]2COc3ccc(Br)cc3[C@H]2N2C(=O)N(c3ccc(Cl)cc3)C(=O)[C@@]12C`, the Potency was “inactive”. For `CCOC(=O)N1CCC(NC(=O)c2cnn3ccccc23)CC1`, the Potency was “inactive”. For `COc1cc(NC(=O)c2cccs2)ccc1NC(=O)c1ccccc1Cl`, the Potency was “inactive”. For `O=C(Nc1ccccc1)c1ccc2c(c1)OCO2`, the Potency was 2.82 µM (active). In the case of `Cc1ccc(-n2nc(C)c(C(=O)O)c2-n2cccc2)cc1`, the Potency is reported as “inactive”. With `CN(C)c1nnnn1-c1ccc(Cl)cc1` the Potency was “inactive”. For `CCCCn1nc(C(=O)Nc2cccc(C(=O)NC3CC3)c2)c2ccccc2c1=O`, the Potency was “inactive”. In the case of `CCCN(CC(=O)NC(=O)NC1CCCCC1)CC(=O)Nc1cc(Cl)ccc1Cl`, the Potency is reported as “inactive”. With `O=C(Nc1ccncc1)c1c(F)cccc1F` the Potency was “inactive”. With `C/C(=N\O)C1(C)N(O)C(C)(C)C(c2ccc(Br)cc2)=[N+]1[O-]` (stereo not given) the Potency was “inactive”. For `O=C(/C=C/c1ccc(Cl)cc1)Nc1ccc(S(=O)(=O)Nc2ncccn2)cc1`, the Potency was “inactive”. For `COc1ccc(C2=Nc3cc(C)ccc3OC2)cc1`, the Potency was 0.891 µM (active). For `CCOc1ccc(/C(O)=C2\C(=O)C(=O)N(c3ccc(OC)cc3)C2c2ccccc2[N+](=O)[O-])cc1` (stereo not given), the Potency was 0.398 µM (active). In the case of `Nc1ccc(-c2nnc(-c3ccc(-c4ccccc4)cc3)o2)cc1`, the Potency is reported as 4.47 µM (active). In the case of `CCc1cc(C(N)=O)c(NC(=O)c2ccc(OC)cc2)s1`, the Potency is reported as “inactive”. For `S=C(NNC(=S)NC1CC2CCC1C2)NC1CC2C=CC1C2` (stereo not given), the Potency was “inactive”. With `CCN(CC(=O)Nc1ccc(OC)cc1)C(=O)c1ccc(Cl)c(S(=O)(=O)N2CCCC2)c1` the Potency was “inactive”. In the case of `CSc1ccc(C#N)cc1NC(=O)c1cccc(Cl)c1`, the Potency is reported as “inactive”. With `O=C(NNC(=O)c1ccco1)Nc1ccccc1` the Potency was “inactive”. For `COC(=O)[C@@H]1CCCN1C(=O)c1cc(COc2cccc3cccnc23)on1`, the Potency was “inactive”. In the case of `COc1ccccc1CNC(=O)COC(=O)c1sc(C)nc1C`, the Potency is reported as “inactive”. With `O=C(CSc1nc2ccccc2c(=O)n1-c1ccc(F)cc1)NC1CC1` the Potency was “inactive”. For `COc1ccc(-c2noc(CSc3ccc(C)cc3)n2)cc1`, the Potency was “inactive”. In the case of `CN(C)c1ccnc2sc3c(=O)n(Cc4ccccc4)cnc3c12`, the Potency is reported as “inactive”. With `Cc1nc(NC(=O)c2ccc3c(c2)OCCO3)ccc1Br` the Potency was 1 µM (active). In the case of `COc1ccc(C2Nc3ccccc3C(=O)N2Cc2ccccc2)cc1Cn1nnc2ccccc21` (stereo not given), the Potency is reported as “inactive”. In the case of `CCn1ccnc1CN(C)C(=O)c1ccc2nc(Cc3ccc(OC)cc3)oc2c1`, the Potency is reported as “inactive”. With `CCCCn1c(N)c(N(CCC(C)C)C(=O)COC(=O)c2cccnc2OCC)c(=O)[nH]c1=O` the Potency was “inactive”. With `O=C(Nc1ccccc1)N1CCC(C(=O)N2CCN(Cc3ccccc3)CC2)CC1` the Potency was “inactive”. In the case of `COc1cc(OC)cc(C(=O)NCC(=O)N2CCCCCCC2)c1`, the Potency is reported as “inactive”. With `O=C(NCc1ccccc1CN1CCCC1)C1CCN(S(=O)(=O)c2ccc(Cl)cc2)CC1` the Potency was “inactive”. For `CC(C)CNC(=O)c1cc(-c2ccc(Br)cc2)on1`, the Potency was 3.16 µM (active). For `Cc1ccc(S(=O)(=O)N2CCCCC2)cc1C(=O)N1CCN(CCO)CC1`, the Potency was “inactive”. For `N#Cc1ccc(C(=O)OCC(=O)NC(=O)NC2CCCCC2)cc1`, the Potency was “inactive”. With `CCCC(NCC(=O)Nc1ccccc1C(=O)NC1CC1)c1ccccc1` (stereo not given) the Potency was “inactive”. For `Cc1cc(N/C=C\C(=O)c2ccc(Cl)c(Cl)c2)no1`, the Potency was 2.51 µM (active). With `O=C(Nc1cccnc1)c1noc2c1CCCCC2` the Potency was 2.51 µM (active). With `Cc1noc(NS(=O)(=O)c2ccc(N/C=C/C(=O)c3ccccc3)cc2)c1C` the Potency was “inactive”. With `CSc1nc2ccc(NC(=O)c3c(F)cccc3F)cc2s1` the Potency was 2.51 µM (active). With `Cc1cc(O)cc(O)c1C(=O)Cc1cnn(-c2ccccc2)c1` the Potency was “inactive”. In the case of `O=C(N/N=C/c1cccc(Br)c1)c1ccc(N2CCCC2=O)cc1`, the Potency is reported as “inactive”. With `COc1ccc(C(CC(=O)c2ccccc2)S(=O)(=O)c2ccccc2)cc1` (stereo not given) the Potency was 3.55 µM (active). With `CCC(=O)NC(=S)Nc1ccc(NC(=O)c2ccco2)c(Cl)c1` the Potency was “inactive”. For `O=C(Nc1cccnc1)c1cc(Cl)ccc1Cl`, the Potency was “inactive”. For `O=C(CN1C(=O)NC2(CCOc3ccccc32)C1=O)NCc1ccc(F)cc1` (stereo not given), the Potency was “inactive”. With `Cc1ccc(S(=O)(=O)N(C)C)cc1NC(=O)CN1c2cccc3cccc(c23)S1(=O)=O` the Potency was “inactive”. With `O=S(=O)(Nc1cc(Cl)ccc1N1CCOCC1)c1ccccc1Cl` the Potency was “inactive”. With `COc1ccc(CCC(=O)N2CCN(S(=O)(=O)c3ccc(OC)cc3)CC2)cc1` the Potency was “inactive”. For `CC(C)n1ncc2c(C(=O)NCc3ccccc3CN(C)C)cc(C3CC3)nc21`, the Potency was “inactive”. In the case of `Cc1nn(C)cc1/C=N/NC(=O)c1sc2ccccc2c1Cl`, the Potency is reported as “inactive”.
